# Source: PubChem
# PDI turbidity: inhibitors of human PDI, primary screen, biochemical, turbidity, single point, plate reader; 0.052% of 350,000 active; Protein disulfide-isomerase (Homo sapiens), P07237; inhibition, % at 10 µM; AID 588391, 2011; PDI insulin aggregation turbidity, A650, 90 min;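 active means mean inhibition across replicates of 30% or more, whatever share of single replicates reach that level; inconclusive means mean inhibition below 30% while every single replicate reaches 30%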
# CaV13 FRET inh: Disruptors of the CACNA1D IQ motif to Ca2+-dependent inactivation inhibitor domain association, primary screening, Förster resonance energy transfer in intact living …; HEK cells, CFP/YFP FRET ICDI-IQ, plate reader, 10 min; percent FRET-ratio fall versus neutral wells; 0.098% of 340,000 active; inhibition, % at 12.3 µM;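 active means mean replicate inhibition of at least 30% and at least 1% of replicates passing that level; inconclusive means only one of the two criteria is met; inactive means neither criterion is met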
# ERp5 inh: inhibitors of ERp5-driven insulin aggregation, primary screen, biochemical, turbidity, absorbance 650 nm, single point; 90 min; Protein disulfide-isomerase A6 (Homo sapiens), Q15084; 0.05% of 350,000 active; inhibition, % at 9.99 µM;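 active means mean replicate inhibition above about 25%, with every replicate also reaching it, limit read from the data, passing the limit was not always enough; inconclusive means only one of those two criteria met; inactive means neither criterion met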
# ERAP1 inh: human ERAP1 aminopeptidase inhibitors, primary screen, biochemical, single point, plate reader | recombinant ERAP1, Leu-AMC fluorescence, 60 min | 0.15% of 340,000 active | AID 652197, 2013 | inhibition, % at 10.7 µM;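 active means mean replicate inhibition of at least 30%, or all replicates individually reaching that 30% level; inactive means mean below 30% and not every replicate reaching it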
# Target sequence (Q9NZ08 whole entry, looked up): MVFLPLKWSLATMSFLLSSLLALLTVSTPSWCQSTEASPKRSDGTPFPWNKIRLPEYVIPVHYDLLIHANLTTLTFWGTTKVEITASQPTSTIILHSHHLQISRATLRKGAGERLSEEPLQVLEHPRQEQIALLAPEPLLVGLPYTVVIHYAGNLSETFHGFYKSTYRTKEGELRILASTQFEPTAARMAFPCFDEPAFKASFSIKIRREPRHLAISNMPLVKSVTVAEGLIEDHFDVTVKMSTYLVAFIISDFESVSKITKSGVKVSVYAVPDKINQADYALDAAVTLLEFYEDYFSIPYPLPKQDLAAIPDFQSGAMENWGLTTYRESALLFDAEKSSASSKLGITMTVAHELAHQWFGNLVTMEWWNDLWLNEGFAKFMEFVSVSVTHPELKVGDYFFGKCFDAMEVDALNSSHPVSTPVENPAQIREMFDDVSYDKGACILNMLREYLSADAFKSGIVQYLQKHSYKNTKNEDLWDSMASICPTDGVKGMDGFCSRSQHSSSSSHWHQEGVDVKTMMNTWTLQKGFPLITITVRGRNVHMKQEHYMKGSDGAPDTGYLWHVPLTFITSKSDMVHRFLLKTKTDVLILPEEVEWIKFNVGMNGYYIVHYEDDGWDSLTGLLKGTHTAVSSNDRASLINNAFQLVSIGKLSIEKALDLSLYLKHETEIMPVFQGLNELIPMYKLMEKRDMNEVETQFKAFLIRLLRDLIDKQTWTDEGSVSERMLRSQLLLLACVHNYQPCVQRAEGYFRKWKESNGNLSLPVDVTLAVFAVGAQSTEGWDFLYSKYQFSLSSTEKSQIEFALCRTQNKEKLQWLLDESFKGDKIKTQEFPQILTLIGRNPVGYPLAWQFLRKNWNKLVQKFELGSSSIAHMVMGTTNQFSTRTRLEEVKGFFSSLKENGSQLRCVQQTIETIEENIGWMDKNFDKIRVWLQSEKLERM
# PGC1a acetyl inh: inhibitors of PGC1a acetylation signal, primary screen, cell-based, U2OS, AlphaScreen, inhibitor mode. 0.17% of 350,000 active. AlphaScreen anti-acetyl-lysine; with virally co-expressed GCN5 acetyltransferase. inhibition, % at 15.6 µM;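 active means every replicate shows inhibition of at least 40%; inconclusive means mean inhibition at least 40% but some replicate below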
# PglD inh: C. jejuni PglD acetyltransferase inhibitors, primary screen, biochemical, DTNB colorimetric, single point; UDP-N-acetylbacillosamine N-acetyltransferase PglD (Campylobacter jejuni); purified PglD enzyme, DTNB colorimetric CoA detection; 0.098% of 360,000 active; AID 602405, 2012; inhibition, % at 12.5 µM; in the data active means inhibition above about 16%, passing the limit was not always enough; inconclusive means no clear call, values can overlap the other calls
# COX5a expr inh: inhibitors of PGC-1a-driven COX5a expression, dose response, cell-based, C2C12 myotubes, RT-qPCR, cherry-picked samples; C2C12 myotubes PGC-1a adenovirus; shares compounds with PGC1a acetyl inh; maximal activity, %; 45 tested, under 10 active;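 active means fitted dose curve reaching 40% activity at or below the highest valid dose tested; inconclusive means flat fit between 30% and 70%, or an unusable fit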
# AID743468: change in PGC-1a target gene PDK4 expression, dose response, C2C12 myotubes, RT-qPCR, cherry-pick; shares compounds with PGC1a acetyl inh; PGC-1a adenovirus, PDK4 mRNA qPCR; PDK4 expression increase, % at 19.5 µM; 45 tested, under 10 active; AID 743468, 2014;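 active means fitted curve reaching a 40% PDK4 expression rise at or below the top valid tested dose; inconclusive means no clear call, values can overlap the other calls; inactive means the rest, including shifts the wrong way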
# A number is an active result; 0 = inactive; ? = inconclusive; - = no result shown; ! = repeats disagree. Shown are actives, neighbours in structure and some others; about 0.46% of the full set was active somewhere.
SMILES,PDI turbidity,CaV13 FRET inh,ERp5 inh,ERAP1 inh,PGC1a acetyl inh,PglD inh,COX5a expr inh,AID743468
CCOC(=O)c1c2c(n(C)c1C)C(=O)C(=O)c1ccc(Br)cc1-2,0,0,-,-,0,0,0,0
O=C(Nc1ccc(N2CCN(Cc3ccccc3F)CC2)cc1)c1ccc([N+](=O)[O-])o1,0,0,0,0,72.7,0,0,0
CN1C(=O)/C(=C/c2ccccc2OCc2ccc(F)cc2)N(C)C1=S,0,0,0,0,0,0,-,-
C[C@@H]1CN([C@H](C)CO)C(=O)c2cc(NC(=O)Cc3ccccc3)ccc2O[C@@H](C)CCCCO[C@@H]1CN(C)CC1CCCCC1,-,-,0,0,0,0,-,-
CO[C@H]1CN(C)C(=O)c2ccc(NS(=O)(=O)c3ccc(C)cc3)cc2OC[C@@H](C)N(C(=O)NC(C)C)C[C@H]1C,-,-,-,-,0,-,-,-
O=C(Nc1cccc(F)c1)N1CC(=O)N2[C@@H](CO)[C@@H](c3ccc(C#Cc4cccnc4)cc3)[C@@H]2C1,-,-,0,0,?,-,0,49.0
C=CS(=O)(=O)N(Cc1ccccc1Br)[C@H](CO)Cc1ccccc1,0,0,0,0,?,0,0,0
Cc1ccc(S(=O)(=O)N(C)C[C@H]2Oc3cc(C#Cc4ccncc4)ccc3S(=O)(=O)N([C@H](C)CO)C[C@H]2C)cc1,-,-,0,0,44.4,0,0,0
C[C@@H]1CN([C@H](C)CO)C(=O)c2cc(NS(=O)(=O)c3cccs3)ccc2O[C@@H](C)CCCCO[C@@H]1CN(C)S(=O)(=O)c1ccccc1,-,-,0,0,0,0,-,-
CCCCNC(=O)C(OC(=O)c1ccccc1)c1ccco1 (stereo not given),-,-,0,0,-,0,-,-
Cc1ccc(-c2ccc(C3[C@@H]4CN(C(=O)Nc5ccc(C(F)(F)F)cc5)C[C@H]3N4)cc2)cc1 (stereo not given in full),-,-,0,0,69.7!,-,0,0
CCCCn1c(SCC(=O)Nc2ccc3c(c2)OCCO3)nnc1C(CC)N(C)C (stereo not given),0,0,0,0,-,0,-,-
Cc1ccc(-c2nc(NC(=O)c3nn(C)cc3[N+](=O)[O-])sc2C)cc1,0,0,0,0,95.7,0,0,0
CC(C)CNC(=O)[C@@H]1c2ccccc2C(=O)N(CC23CC4CC(CC(C4)C2)C3)[C@H]1c1ccc(CO)cc1,-,-,0,0,0,0,-,-
CCOC(=O)c1c2c(n(Cc3ccccc3)c1C)C(=O)C(=O)c1ccccc1-2,0,0,0,0,-,-,-,-
COc1ccc(S(=O)(=O)Nc2ccc3c(c2)C(=O)N([C@H](C)CO)C[C@@H](C)[C@H](CN(C)C(=O)Nc2ccccc2)O3)cc1,-,-,0,0,0,0,-,-
CC(=O)N1CCc2c(sc(NC(=O)C3CCN(S(=O)(=O)c4cccs4)CC3)c2C(N)=O)C1,0,0,0,0,-,0,-,-
COc1ccc(S(=O)(=O)/N=C2\C=C(Nc3ccc(O)cc3)C(=O)c3ccccc32)cc1,0,0,0,0,-,0,-,-
